Measured values as given in PubChem BioAssay AID2014 (Sanford-Burnham Center for Chemical Genomics, 2009).
In all, about 290,000 compounds went through this assay and about 3,000 (1%) were called active. No rule for the calls is given here. Shown is part of a subset that was picked to be rich in actives.

Target: Polyadenylate-binding protein 1 (Homo sapiens) (UniProt P11940)
Assay: PABP poly(A) RNA binding inhibitors, primary screen, biochemical, fluorescence polarization, uHTS (AID 2014);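 also: calls also rest on retests at 20 µM and on dose response follow-up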
Settings: stronger effect = higher value

Polyadenylate-binding protein 1 (Homo sapiens), sequence (P11940 whole entry, looked up): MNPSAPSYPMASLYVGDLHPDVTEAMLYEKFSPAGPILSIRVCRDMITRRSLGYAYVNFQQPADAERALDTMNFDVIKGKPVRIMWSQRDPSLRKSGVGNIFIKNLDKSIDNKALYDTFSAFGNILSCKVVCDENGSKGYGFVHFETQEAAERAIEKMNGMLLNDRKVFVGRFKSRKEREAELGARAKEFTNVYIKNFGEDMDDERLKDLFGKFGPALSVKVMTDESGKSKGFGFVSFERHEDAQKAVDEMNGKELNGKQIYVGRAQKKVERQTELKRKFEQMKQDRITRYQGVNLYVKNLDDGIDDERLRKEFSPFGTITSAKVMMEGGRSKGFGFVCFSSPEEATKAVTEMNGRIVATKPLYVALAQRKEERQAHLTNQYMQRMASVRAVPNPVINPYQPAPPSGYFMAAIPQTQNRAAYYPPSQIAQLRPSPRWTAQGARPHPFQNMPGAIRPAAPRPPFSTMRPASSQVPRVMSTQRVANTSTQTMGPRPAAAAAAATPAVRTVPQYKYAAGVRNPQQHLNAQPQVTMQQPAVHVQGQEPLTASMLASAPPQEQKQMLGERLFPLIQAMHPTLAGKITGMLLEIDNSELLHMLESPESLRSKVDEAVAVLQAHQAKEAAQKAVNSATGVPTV

Compound	inhibition (at 35 µM)	inhibition (confirmation repeats, at 20 µM) [%]
CCOC(=O)N1CCN(C(=O)COCc2cc(-c3ccc4c(c3)OCO4)on2)CC1	3.8% (inactive)	
O=C1CCC(C(=O)N2CCCCO2)CN1Cc1cccc(C(F)(F)F)c1 (stereo not drawn)	4.6% (inactive)	
Cc1cc(C)n2nc(SCC(N)=O)nc2n1	51.5% (active)	81.1
COCCNC(=O)C(c1ccc(C)cc1)N(C(=O)CCC(=O)Nc1ccccn1)c1cccc(C)c1 (stereo not drawn)	-1.8% (inactive)	
Cc1ccc(OCC(=O)NC(C)c2ccccc2)c([N+](=O)[O-])n1 (stereo not drawn)	51.1% (inactive)	-6.6
Cc1cccc(OCC(O)Cn2c(N3CCCCC3)nc3c2c(=O)[nH]c(=O)n3C)c1 (stereo not drawn)	-7.3% (inactive)	
O=C(/C=C/c1ccc([N+](=O)[O-])o1)NNC(=O)c1ccc(F)cc1	8.2% (inactive)	
COc1ccc(CC(NC(C)=O)C(=O)NC2CCN(C(=O)c3ccc(Cl)cc3)CC2)cc1 (stereo not drawn)	3.2% (inactive)	
C=CCNC(=O)CSc1nc2scc(-c3ccco3)c2c(=O)n1CC=C	15.2% (inactive)	
S=C(NCc1cccs1)Nc1ccc(Cl)cc1	-4.3% (inactive)	
CCCc1nc(-c2cc3cc(C)ccc3[nH]c2=O)no1	61.5% (active)	60
Cc1ccc(-c2nn(-c3ccccc3)cc2/C=C2\SC(=S)N(CCCCCC(=O)O)C2=O)o1	35.4% (active)	54.4
CSc1nnc(SCc2nc3sc(C(=O)O)c(C)c3c(=O)[nH]2)s1	52.9% (active)	
CCSc1nnc(NC(=O)c2ccc(C)cc2)s1	-4.4% (inactive)	
COc1ccc(CNC(=O)C(Cc2ccccc2)n2cccc2)cc1 (stereo not drawn)	9.5% (inactive)	
CC(=O)NS(=O)(=O)c1ccc2c(c1)Cc1cc(S(=O)(=O)NC(C)=O)ccc1-2	6% (inactive)	
Cc1ccccc1-n1cc(CNC(=O)C2CCC(=O)N(C3CC3)C2)cn1 (stereo not drawn)	-10.9% (inactive)	
COc1ccc2c(C)c(CCC(=O)NC3CC3)c(=O)oc2c1C	11.8% (inactive)	
CCOC(=O)CNC(=O)CSc1ncccc1-c1nc2ccccc2[nH]1	0.2% (inactive)	
COc1ccc(Cl)cc1NC(=O)CCS(=O)(=O)c1cc2c(cc1C)NC(=O)CO2	-1.1% (inactive)	
CCOC(=O)CNC(=O)CSc1nc2cccnc2n1CC	23.1% (inactive)	
O=C(N/C(=C\c1ccc([N+](=O)[O-])cc1)C(=O)N1CCCCC1)c1ccco1	4.9% (inactive)	
Cn1ncc(Br)c1C(=O)NC1CCCC1	2.8% (inactive)	
Oc1ccc(C2Nc3cccc4cccc(c34)N2)cc1	69.2% (active)	
CS(=O)(=O)NCc1ccc(C(=O)NCc2ccccc2)cc1	48.1% (inactive)	

Compound	inhibition (at 35 µM)	inhibition (confirmation repeats, at 20 µM) [%]
O=C(C[n+]1ccccc1)N/N=C/c1ccc(O)cc1	-10% (inactive)	
Nc1nc(-c2ccccc2)cc(-c2ccccc2)n1	9.3% (inactive)	
Cc1cc(=O)n2[nH]c(-c3cccc(Cl)c3)cc2n1	1.6% (inactive)	
CC(C)c1ccc(Cc2nnc(NCCCO)[nH]c2=O)cc1	3.4% (inactive)	
Cc1cccc(N(C(=O)Cn2nnc(-c3ccc(C)o3)n2)C(C(=O)NC2CCCC2)c2ccncc2)c1 (stereo not drawn)	11.1% (inactive)	
O=c1[nH]c(SCc2ccccc2)nnc1-c1ccccc1	62.5% (inactive)	-3.1
Cc1cccc(NC(=O)Cc2ccc(Br)cc2)n1	-9.8% (inactive)	
O=C(Cc1ccccc1F)NC1CCSc2ccccc21 (stereo not drawn)	0.4% (inactive)	
CC(=O)c1ccc(S(=O)(=O)Nc2ccc(C(=O)NCC(c3ccccc3)N(C)C)cc2)cc1 (stereo not drawn)	12.7% (inactive)	
COc1ccc(NC(=O)/C(C#N)=C\c2cc(OC)c(OCc3ccc(C(=O)O)cc3)cc2Br)cc1	7.9% (inactive)	
CCc1nc2cccnc2n1-c1ccc(C(=O)O)cc1	73.7% (active)	87.5
COc1ccc(NS(=O)(=O)c2ccc(N3CCOCC3)c(NC(=O)c3ccccc3Br)c2)cc1	3.8% (inactive)	
O=C(NCC(=O)N1CCN(c2ccccc2F)CC1)c1cccs1	7.4% (inactive)	
COc1ccc(NS(=O)(=O)c2cc(NC(=O)C3CCCCC3)ccc2N2CCOCC2)cc1	67.6% (active)	92.5
COc1ccc(C(=O)N(C)CC(O)c2ccccc2)cc1OC1CCN(C(C)=O)CC1 (stereo not drawn)	-3.1% (inactive)	
C=CCn1cc(Cl)cc(C(=O)Nc2ccccc2)c1=O	-10% (inactive)	
CCc1ccccc1NC(=O)c1cc(-c2ccc3c(c2)OCO3)on1	3.5% (inactive)	
COc1ccc2[nH]c(=O)c(-c3noc(-c4ccc(F)cc4)n3)cc2c1	1.1% (inactive)	
COc1ccccc1NC(=O)c1cc(N2C(=O)C3C4CCC(C4)C3C2=O)ccc1Cl (stereo not drawn)	1.6% (inactive)	
Cc1cccc(CCNS(=O)(=O)c2ccc3c(c2)NC(=O)CO3)c1	0.4% (inactive)	
COc1ccc(CNC(=O)C(=O)NCC2OCCN2C(=O)c2ccc(OC)cc2)cc1 (stereo not drawn)	-1% (inactive)	
CC(NC(=O)c1cc(=O)[nH]c2ccccc12)c1ccc(F)cc1F (stereo not drawn)	12.3% (inactive)	
CCC1CCCCN1C(=O)CSc1nc2c(c(=O)n1C)SC(C)C2 (stereo not drawn)	-9% (inactive)	
COc1cccc(NC(=S)NCc2ccco2)c1	3.2% (inactive)	
CC(C)[C@H](NC(=O)N1CC(=O)Nc2ccccc21)C(=O)N[C@@H](Cc1c[nH]c2ccccc12)C(=O)O	-3.1% (inactive)	

Compound	inhibition (at 35 µM)	inhibition (confirmation repeats, at 20 µM) [%]
O=C1CC(c2ccccc2)C(=O)N1c1cccc(O)c1 (stereo not drawn)	-5.5% (inactive)	
COc1ccc(N(Cc2ccc(N(C)C)cc2)C(=O)c2ccc(S(C)(=O)=O)cc2)cc1	-1.6% (inactive)	
CC(/C=N/NC(=O)c1cc(-c2ccc3ccccc3c2)n[nH]1)=C\c1ccco1	9.9% (inactive)	8.9
COc1cc(C(F)(F)F)c(C(=O)N(C)c2ccc(Cl)cc2)cn1	-5.6% (inactive)	
COCCn1c(N)c(N(Cc2ccccc2)C(=O)C2CCCCC2)c(=O)[nH]c1=O	4.9% (inactive)	
COCCN1C=C2C(=O)C(C)(OC(=O)C3CCCC3)C(=O)C=C2C=C1c1ccsc1 (stereo not drawn)	61% (active)	
CCn1nnnc1SCC(=O)Nc1ccc(N(C)C)cc1	1.4% (inactive)	
COc1ccc(CN2CCCC(CNC(=O)c3ccc(F)cc3)C2)cc1OC (stereo not drawn)	79.6% (active)	74.7
Cc1nc2c(c(=O)n1Cc1ccco1)c1nc3ccccc3nc1n2Cc1ccccc1	57.3% (active)	
COc1ccccc1OCCCC(=O)Nc1ccc2c(c1)OCCO2	3.8% (inactive)	
COc1cccc(NC(=O)N2CCCC2C(=O)NC2CCCCC2)c1 (stereo not drawn)	-0.6% (inactive)	
COC(=O)CCCC1=CC2=CC(=O)C(C)(OC(=O)c3cccs3)C(=O)C2=CN1CC(C)C (stereo not drawn)	36.8% (active)	67.3
Brc1ccccc1CN1CCC(Cc2ccccc2)CC1	0.9% (inactive)	
O=S(=O)(c1ccc(F)cc1)N1CC=C(c2ccccc2)CC1	4.6% (inactive)	
Cc1cc(/C=N/Nc2ccc([N+](=O)[O-])cn2)c(C)n1-c1cccc(C(=O)O)c1	50.3% (active)	
CC1CCCCN1C(=O)CCS(=O)(=O)Cc1ccccc1 (stereo not drawn)	9.6% (inactive)	
CC(C)(O)C#Cc1ccc(CN2CCC(CO)(CCc3ccccc3)CC2)cc1	-2.8% (inactive)	
O=C1OCC2=C1C(c1ccccc1)CC(=O)N2c1cccc(F)c1 (stereo not drawn)	68% (active)	65.5
Cc1cccc(N2CCN(C(C)C(=O)N3CCc4ccccc43)CC2)c1C (stereo not drawn)	-1.2% (inactive)	
COc1cc(NC(=O)C2=C(C)OCCS2)c(Cl)cc1C(=O)NCCN1CCN(C)CC1	-8% (inactive)	
COc1ccc(C(=O)CSc2nnc(COc3ccccc3)n2Cc2ccco2)cc1	-8.1% (inactive)	
COc1ccc(OC)c(Nc2nc(-c3ccc(O)c(O)c3)cs2)c1	88.7% (active)	
CN(C(=O)COC(=O)c1cc(-c2ccco2)nc2ccccc12)C1CCS(=O)(=O)C1 (stereo not drawn)	77.7% (active)	
CCN(c1ccccc1)S(=O)(=O)c1cc2c(cc1C)n(C)c(=O)c(=O)n2C	-2% (inactive)	
O=[N+]([O-])c1ccccc1/C=C/CN1CCC(O)CC1	4.7% (inactive)	

Compound	inhibition (at 35 µM)	inhibition (confirmation repeats, at 20 µM) [%]
COc1cccc(CNc2ncc(-c3ccccc3)n2C)c1	-1.9% (inactive)	
CCN(CCCNC(=O)c1ccc2c(c1)NC(=O)CN2C)c1cccc(C)c1	0.9% (inactive)	
CCOC(=O)N1CC=C2C(C#N)=C(N)C(C#N)(C#N)[C@H](c3cccs3)[C@H]2C1	82.2% (active)	
Cc1cc(Cl)c2oc(C(=O)N3CCC(O)(c4ccccc4)CC3)c(C)c2c1	3.6% (inactive)	
CO/N=C(\N)c1ccc([N+](=O)[O-])cc1	-0.6% (inactive)	
CC(C)C[C@@H](CO)N1CCN(Cc2ccc(O)cc2)CCC1=O	1.4% (inactive)	
CSc1nc(-c2ccco2)nn1C(=O)CCc1ccccc1	7.1% (inactive)	
CCc1ccc(Nc2ncc3c(n2)CC(c2ccco2)CC3=O)cc1 (stereo not drawn)	6.2% (inactive)	
CCOc1ccc(N(C(=O)c2snc(C(N)=O)c2N)C(C(=O)NCC2CCCO2)c2c[nH]c3ccccc23)cc1 (stereo not drawn)	8.6% (inactive)	
CCN(CC)c1ccc(/C=N/Nc2nc(C)cc(=O)[nH]2)cc1	-2.5% (inactive)	
NNC(=O)c1cnn(-c2ccccc2)c1C(F)(F)F	10.3% (inactive)	
COc1ccc(NS(=O)(=O)c2ccc(F)cc2F)cn1	70.3% (active)	
Cc1cccc(NC(=O)c2sc3nc(N4CCOCC4)c4c(c3c2N)CCCC4)c1	4.1% (inactive)	
Cc1ccc(C(=O)OC2CCCN(C)C2)cc1 (stereo not drawn)	-1.5% (inactive)	
Cc1ccc2cc(C)c(N3CCN(c4ccc(F)cc4)CC3)nc2c1	-13.2% (inactive)	
Cn1c(N)cc(-c2ccc(F)cc2)c(C#N)c1=O	59.1% (active)	69.9
CCc1ccc(N2CC(C(=O)N3CCCCCC3)CC2=O)cc1 (stereo not drawn)	-12.2% (inactive)	
C=CCNC(=S)/N=c1/ccccn1Cc1ccccc1	12.9% (inactive)	
Cc1ccc(Cc2cnc(N)s2)o1	47.2% (active)	56.6
C=CCN1C=C2C(=O)C(C)(OC(=O)CCc3ccccc3)C(=O)C=C2C=C1c1ccc(C#N)cc1 (stereo not drawn)	38.3% (active)	80.1
Cc1onc(C(=O)Nc2ccc3c(c2)OCO3)c1[N+](=O)[O-]	1.4% (inactive)	
COc1cc(/C=N\Nc2ccc([N+](=O)[O-])cn2)ccc1OCC(=O)O	13.3% (inactive)	
CCC(CC)c1nnc(NC(=O)/C=C/c2ccco2)s1	10% (inactive)	1.7
